Bioassay records from PubChem.
TSHR antagonist = Antagonists of the Thyroid Stimulating Hormone Receptor: HTS campaign. Thyrotropin receptor (Homo sapiens), P16473. 330,000 tested, 0.2% active. activity change, negative = inhibition, % at 11.5 µM. TSHR-expressing cells, TSH-stimulated cAMP HTRF, 2 h; stronger effect = lower value;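 active means activity change below a set negative limit, meaning inhibition stronger than a set level, cut at about -70% in these data; inconclusive means activity change between two set negative limits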; further: on the % scale 0 is the no-effect control and ±100 the full control effect
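Inhibition of cAMP made by TSHR-expressing cells under TSH stimulation (4nM final, EC80; 2 h, 37 deg C) is quantified with a one-step lysis HTRF kit, anti-cAMP cryptate versus cAMP-d2.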
VDR inh = Inhibitors of the vitamin D receptor (VDR): qHTS | Vitamin D3 receptor (Homo sapiens), P11473 | VDR-SRC2-3 peptide fluorescence polarization, 2 h | Potency, µM, inactives show max response, negative = inhibition, hits mostly inhibitors | 400,000 tested, 0.93% active; further: potency means the concentration at half of the fitted maximal effect; on the % scale 0 is the no-effect control and ±100 the full control effect
Target sequence (P11473 whole entry, looked up): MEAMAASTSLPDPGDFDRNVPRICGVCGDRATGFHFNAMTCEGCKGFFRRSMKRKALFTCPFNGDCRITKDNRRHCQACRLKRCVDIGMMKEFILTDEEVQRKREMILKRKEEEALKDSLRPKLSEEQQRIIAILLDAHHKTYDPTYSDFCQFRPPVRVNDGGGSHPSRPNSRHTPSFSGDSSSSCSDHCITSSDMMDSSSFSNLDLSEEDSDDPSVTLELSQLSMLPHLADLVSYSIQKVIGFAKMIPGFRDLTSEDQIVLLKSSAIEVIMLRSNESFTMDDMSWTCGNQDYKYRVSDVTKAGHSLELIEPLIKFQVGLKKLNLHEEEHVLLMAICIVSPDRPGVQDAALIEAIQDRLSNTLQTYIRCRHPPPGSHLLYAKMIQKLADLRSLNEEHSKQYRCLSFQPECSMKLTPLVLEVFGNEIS
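Fluorescence polarization assay of small-molecule disruption of VDR binding to coregulator peptide SRC2-3. Compounds and controls pin-transferred, then read after 2 h incubation at ambient room temperature.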
Vif-APOBEC3G blk = qHTS for Inhibitors of Vif-A3G Interactions: qHTS. HeLa A3G-eYFP + Vif (tagged APOBEC3G with the HIV-1 protein that degrades it), YFP fluorescence, overnight. Potency, µM (doses to about 46.1 µM), for inactives: top-dose activity, negative = active, most hits filed as inhibitors. 410,000 tested, 0.076% active. DNA dC->dU-editing enzyme APOBEC-3G (Homo sapiens), Q9HC16. AID 602310, 2012; further: potency means the concentration at half of the fitted maximal effect; on the % scale 0 is the no-effect control and ±100 the full control effect; nearly all actives have a fitted effect of over 60% in size
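Read-out is eYFP fluorescence (Ex 488/Em 500-530) from Vif-expressing HeLa A3G-eYFP cells; more signal means A3G escaped Vif-mediated degradation. Cells plated overnight, compound pinned in, incubated overnight at 37 deg C.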
PLK1 PBD block = qHTS for Inhibitors of PLK1-PDB (polo-like kinase 1 - polo-box domain): Primary Screen. Plk1 PBD binding of FITC phosphopeptide, fluorescence polarization. Potency, µM, without a hit: max response, negative = inhibition, usual class: inhibitors. 360,000 tested, 2.8% active. AID 720504, 2013; further: potency means the concentration at half of the fitted maximal effect; series mostly up to about 57 µM; on the % scale 0 is the no-effect control and ±100 the full control effect; nearly all actives have a fitted effect of over 65% in size
Vif-A3F inh = qHTS for Inhibitors of Vif-A3F Interactions: qHTS; HeLa A3F-eYFP + Vif (tagged APOBEC3F with the HIV-1 protein that degrades it), YFP fluorescence increase; Potency, µM (doses to about 46.1 µM), for the others: at the top dose activity, negative = active; 390,000 tested, 0.2% active; AID 602313, 2012; further: potency means the concentration at half of the fitted maximal effect; % of control where 0% means no effect; nearly all actives have a fitted effect of over 65% in size
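HeLa cells stably expressing Vif plus C-terminally eYFP-tagged A3F were seeded, incubated overnight at 37 deg C, dosed with compound, incubated overnight again at 37 deg C. Yellow fluorescence (Ex 488/Em 500-530) reported blocked Vif-mediated A3F-eYFP degradation.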
VDR confirm = qHTS for Inhibitors of the vitamin D receptor (VDR): Hit Validation in Primary Screen; AID 602199, 2012; VDR-coactivator inhibition assay, qHTS confirmation; 840 tested, 89% active; Potency, µM, hits mostly inhibitors; shares compounds with VDR inh; further: potency means the concentration at half of the fitted maximal effect
VDR FP = qHTS for Inhibitors of the vitamin D receptor (VDR): Hit Validation using a Fluorescein Assay | shares compounds with VDR inh | VDR-coactivator binding, fluorescein fluorescence polarization | Potency, µM (top dose mostly 57.1 µM), for inactives: top-dose activity change, negative = inhibition, hits mostly inhibitors | 840 tested, 48% active; further: potency means the concentration at half of the fitted maximal effect
VDR bla reporter = qHTS for Inhibitors of the vitamin D receptor (VDR): Hit Validation using a Beta-Lactamase Assay; VDR beta-lactamase reporter cells, FRET ratio; cells co-treated with VDR agonist LG190178; Potency, µM (top dose mostly 46.1 µM), for the others: top-dose activity change, negative = inhibition, actives largely listed as inhibitors; 840 tested, 23% active; shares compounds with VDR inh; further: potency means the concentration at half of the fitted maximal effect; on the % scale 0 is the no-effect control and ±100 the full control effect
VDR cytotox = qHTS for Inhibitors of the vitamin D receptor (VDR): Hit Validation using a Cytotoxicity Assay; shares compounds with VDR inh; cytotoxicity counter-screen, cell viability, qHTS; Potency, µM (top dose mostly 48.3 µM), inactives show at the top dose activity change, negative = cytotoxicity, most hits filed as cytotoxic; 840 tested, 18% active;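 further: potency means the concentration at half of the fitted maximal effect; plate controls were DMSO for no effect and high-concentration cycloheximide for full effect; nearly all actives have a fitted effect of over 75% in size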
An asterisk follows results filed as active; ? = inconclusive; nt = no result shown. Most compounds without a hit are left out; they make up all but 3.1% or so of the library. Unless noted, the call rests on the fitted dose curve; in most records, active means well fitted curve in the direction sought with a large enough effect; inconclusive means small, poorly fitted or top-dose-only effect, or another doubt; inactive means no such curve, though single readings can be large; an effect the other way counts as inactive or inconclusive.

SMILES	TSHR antagonist	VDR inh	Vif-APOBEC3G blk	PLK1 PBD block	Vif-A3F inh	VDR confirm	VDR FP	VDR bla reporter	VDR cytotox
c1ccc(-c2nnc(-c3ccccc3)nn2)cc1	-7	18%	1%	4%	9%	nt	nt	nt	nt
COc1ccc2[nH]cc(CCNc3nc(-c4ccc(N(C)C)cc4)nc4ccccc34)c2c1	nt	-14%	nt	nt	nt	nt	nt	nt	nt
COc1cc(/C=C2\C(=O)ON=C2c2ccc(Cl)cc2)ccc1O	nt	?	?	?	-13%	7.1*	?	?	-11%
O=C(NCC(c1cccnc1)N1CCc2ccccc21)c1cccc(Br)c1 (stereo not given)	nt	2%	-3%	nt	10%	nt	nt	nt	nt
CCc1nnc(NC(=O)c2nc(S(=O)(=O)Cc3cccc(C)c3)ncc2Cl)s1	-32	13µM*	?	27µM*	1%	3*	?	5.8µM*	?
COc1cccc(/C=C2\C(=O)N(c3cccc(C)c3)C(=O)c3ccccc32)c1	10	?	-5%	2.7µM*	?	7.9*	3.2µM*	-12%	7%
O=C(c1cccs1)c1no[n+]([O-])c1C(=O)c1cccs1	15	45µM*	?	?	4%	6.3*	3.5µM*	2.6µM*	3µM*
CN1CCN(c2ncnc3ccc(-c4cccc(NS(C)(=O)=O)c4)cc23)CC1	nt	-5%	nt	nt	nt	nt	nt	nt	nt
CCOC(=O)c1cc(-c2ccccc2)sc1NC(=O)c1ccc(OC)cc1	31	50µM*	1%	5.3µM*	2%	30*	13µM*	15%	-28%
[O-]/[N+](=C\c1ccncc1)c1ccc(Br)cc1	-7	45µM*	3%	21µM*	-2%	9.5*	?	6%	2%
Nc1nc2c(s1)CCc1c-2cnn1-c1ccccc1	20	20µM*	-14%	2.7µM*	-4%	4.5*	4µM*	?	?
CSc1cccc(NC(=O)C2CCN(c3ncnc4c3nc3n4CCCCC3)CC2)c1	nt	2%	3%	nt	0%	nt	nt	nt	nt
O=C1c2cccc3c([N+](=O)[O-])ccc(c23)C(=O)N1c1nccs1	-31	3%	?	-11%	?	nt	nt	nt	nt
CCC(C)C(NC(=O)OC(C)(C)C)C(=O)NC1COC2CC(n3ccc(=O)[nH]c3=O)OC12 (stereo not given)	nt	9%	0%	nt	nt	nt	nt	nt	nt
O=C(O)c1cccc(-n2cccc2/C=C2\NC(=O)N(Cc3ccc(F)cc3)C2=O)c1	-19	-20%	-5%	?	-23%	nt	nt	nt	nt
CCC(=O)Nc1cccc(C(=O)/C=C/c2cc(Br)ccc2OC)c1	-21	?	-27%	-11%	-1%	8.9*	14µM*	4.6µM*	?
CC1=NOC(=O)/C1=C\c1ccc(-c2cc(Cl)ccc2Cl)o1	-1	20µM*	-4%	0.6µM*	-8%	3*	?	?	?
CCOC(=O)c1sc(N)c(C(=O)Nc2ccccc2OC)c1C	-6	71µM*	?	4.7µM*	?	11*	?	-15%	?
COc1ccc(Cc2nnc(NS(=O)(=O)c3ccc(NC(C)=O)cc3)s2)cc1	2	-2%	-5%	-13%	-1%	nt	nt	nt	nt
Cc1nc2c3ccccc3n(CCN3CCCCC3)c2s1	7	nt	nt	nt	nt	nt	nt	nt	nt
CCc1ccc(S(=O)(=O)Nc2c(NC3CCCCC3)c3ccccc3oc2=O)cc1	42	7%	0%	3%	5%	nt	nt	nt	nt
CCC(C)[C@@H](NC(=O)OC(C)(C)C)c1nnc(S(=O)(=O)Cc2cccc(C)c2)o1 (stereo not given in full)	-72*	25µM*	-20%	8.4µM*	-10%	4.7*	?	?	?
CC(C)Oc1ccc(C(=O)NC2=NCCS2)cc1	2	79µM*	-2%	27µM*	1%	24*	?	15%	25%
CCOc1ccccc1NC(=O)c1nc(S(=O)(=O)Cc2cccc(C)c2)ncc1Cl	-83*	16µM*	1%	?	1%	8.4*	?	3.3µM*	7.3µM*
Cc1cccc2c1N(Cc1ccccc1OCCC(C)C)C(=O)C2=O	nt	22µM*	nt	nt	nt	22*	10µM*	-9%	-19%
SMILES	TSHR antagonist	VDR inh	Vif-APOBEC3G blk	PLK1 PBD block	Vif-A3F inh	VDR confirm	VDR FP	VDR bla reporter	VDR cytotox
CCCCCCCCCCC/C=C\C/C=C\CCCC(=O)O	nt	-1%	nt	nt	nt	nt	nt	nt	nt
COc1ccc(OCC(=O)N/N=C/c2ccc(OC)c(OC)c2C(=O)O)cc1	-2	-8%	2%	2%	2%	nt	nt	nt	nt
CCOC(=O)C[C@H]1c2cc(F)ccc2S(=O)(=O)N1Cc1cc(OC)c(OC)c(OC)c1	nt	nt	1%	nt	nt	nt	nt	nt	nt
CC(C)N(C(C)C)S(=O)(=O)c1ccc(NN)nc1	-2	-23%	-6%	-1%	4%	nt	nt	nt	nt
CSc1ccccc1NC(=O)Nc1cccc(Cl)c1	4	-3%	-3%	-6%	-4%	nt	nt	nt	nt
O=S(=O)(c1ccc(Cl)cc1)c1nnn2c1nc(NCc1cccs1)c1sccc12	nt	12%	-5%	nt	-1%	nt	nt	nt	nt
O=C(CCS(=O)(=O)c1nc(-c2ccc3c(c2)OCO3)cc(C(F)(F)F)n1)Nc1ccc(F)cc1F	nt	40µM*	-22%	nt	8%	11*	14µM*	?	2%
CCC1C/C(=C\c2cccnc2)C(=O)/C(=C/c2cccnc2)C1 (stereo not given)	-14	22µM*	?	-17%	?	5.3*	3.5µM*	5.8µM*	21µM*
COc1ccc(C(=O)/C=C/C(=O)N(CC(=O)NC2CCCCC2)Cc2ccccc2)c(O)c1	-45	28µM*	2%	5.3µM*	-23%	12*	?	13µM*	?
O=C1C(c2c(O)[nH]c3ccccc23)=Nc2ccccc21	5	?	1%	-3%	-10%	nt	nt	nt	nt
